Our source for the growth values is PubChem BioAssay (NCI).

Some test systems named below: HCT-15 colon; SNB-19 CNS; U251 CNS; PC-3 prostate; UACC-62 melanoma; LOX IMVI melanoma; SK-MEL-28 melanoma; SK-MEL-2 melanoma; EKVX NSCLC; SN12C renal; UO-31 renal; TK-10 renal; ACHN renal; CAKI-1 renal; A498 renal; CCRF-CEM leukemia; MOLT-4 leukemia; SNB-75 CNS; SK-MEL-5 melanoma.
Test in all cases: NCI-60 one-dose screen, 48 h (100 = growth as untreated, 0 = no growth, -100 = all killed)
What all share (conditions): 10 µM unless noted

Each structure is given as a SMILES string. Compounds without any hit were thinned out: in the full panel of roughly 83,000, 20% have a hit.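 Values shown are percent growth following 48 h exposure of cells in 96-well plates to a single concentration of compound; below 10 was considered active.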 A number with no mark means an inactive call. The source made the active and inactive calls.

On to `FC(F)(F)c1cc(N2CCCCC2)nc(NCCCNc2ccnc3cc(Cl)ccc23)n1`, for which the growth is 53.2% with HCT-15 colon; 82.2% with SNB-19 CNS; 67.4% with U251 CNS; 45.4% with PC-3 prostate; 61.9% in the assay with UACC-62 melanoma; 65.8% in the assay with LOX IMVI melanoma. Besides, the growth in the assay on SK-MEL-28 melanoma is 76.7%; in the assay with SK-MEL-2 melanoma it was 64.9%; in the assay on EKVX NSCLC it was 48.3%; with SN12C renal, 69.1%; with UO-31 renal, 46.8%; in the assay with TK-10 renal, 63.6%. Besides, the growth with ACHN renal is 65.8%; in the assay with CAKI-1 renal, 60.7%; in the assay on A498 renal, 47.8%; with CCRF-CEM leukemia it was 54%; in the assay with MOLT-4 leukemia, 40%.

For `O=S(=O)(c1ccc(NCSc2nc3ccccc3s2)cc1)c1ccc(NCSc2nc3ccccc3s2)cc1`, the growth in the assay on HCT-15 colon is 106%; in the assay with SNB-75 CNS it was 81.6%; in the assay on SNB-19 CNS it was 95.9%; in the assay on U251 CNS, 90.6%; with PC-3 prostate it was 64.9%; in the assay on SK-MEL-5 melanoma, 97%. The growth in the assay on UACC-62 melanoma was 83.5%; with LOX IMVI melanoma it was 91.1%; in the assay on SK-MEL-28 melanoma, 110%; with SK-MEL-2 melanoma it was 78.8%; in the assay on EKVX NSCLC it was 101%; with SN12C renal it was 95.5%. Besides, the growth is 60.2% with UO-31 renal; 92.6% with TK-10 renal; 102% in the assay on ACHN renal; 95.4% in the assay with CAKI-1 renal; 112% in the assay with A498 renal; 71.8% in the assay with CCRF-CEM leukemia. Moreover, in the assay on MOLT-4 leukemia, the growth was 76.9%.

For `CNC(=O)c1cc(Oc2ccc3nc(NC(=O)c4cc(C(F)(F)F)cc(C(F)(F)F)c4)sc3c2)ccn1`, the growth in the assay on HCT-15 colon was 32.1%; with SNB-75 CNS, 28.5%; with SNB-19 CNS, 15.5%; in the assay on U251 CNS it was 14.2%; with PC-3 prostate it was 8.79% (active); in the assay with SK-MEL-5 melanoma it was -39.9% (active). The growth in the assay with UACC-62 melanoma is 2.25% (active); with LOX IMVI melanoma, 27.4%; with SK-MEL-28 melanoma, 26.4%; in the assay on SK-MEL-2 melanoma it was -18.5% (active); in the assay on EKVX NSCLC, 23.3%; in the assay on SN12C renal, 10.5%. The growth in the assay on UO-31 renal is 6.1% (active); with TK-10 renal it was 16.6%; with ACHN renal it was 14.9%; in the assay on CAKI-1 renal, 11%; in the assay with A498 renal it was -11.4% (active); in the assay on CCRF-CEM leukemia, 16.8%. Besides, the growth with MOLT-4 leukemia was 8.03% (active).

Take `COCCn1cc(-c2nc(-c3cc4cccnc4n3C)cs2)c2cc(OC)ccc21`: the growth with HCT-15 colon is 32.1%; in the assay with SNB-75 CNS it was 47.7%; in the assay with SNB-19 CNS, 87.4%; with U251 CNS, 59%; in the assay on PC-3 prostate, 16.1%; in the assay on SK-MEL-5 melanoma it was 26.7%. Also, the growth in the assay with UACC-62 melanoma was 61.7%; in the assay with LOX IMVI melanoma, 38.2%; in the assay on SK-MEL-28 melanoma, 88.3%; in the assay with SK-MEL-2 melanoma it was 56.3%; with EKVX NSCLC it was 24.8%; in the assay with SN12C renal it was 73%. Further, the growth is 51% in the assay on UO-31 renal; 19.5% with TK-10 renal; 64.2% in the assay with ACHN renal; 74.5% in the assay with CAKI-1 renal; 46.6% with A498 renal; 28.8% with CCRF-CEM leukemia. Besides, the growth with MOLT-4 leukemia was 48.5%.

Turning to `COc1ccc(/C=N\NC(=O)c2ccc3nc(-c4ccc(Cl)cc4)[nH]c3c2)cc1`, the growth with HCT-15 colon was 57.5%; in the assay on SNB-75 CNS it was 91.9%; with SNB-19 CNS, 24.2%; with U251 CNS, 7.96% (active); with PC-3 prostate it was -4.4% (active); in the assay with SK-MEL-5 melanoma it was 33.7%. Also, the growth is 30.9% with UACC-62 melanoma; 0.882% (active) in the assay with LOX IMVI melanoma; 12.5% in the assay on SK-MEL-28 melanoma; 64.1% in the assay on SK-MEL-2 melanoma; 29.4% with EKVX NSCLC; 6.24% (active) with SN12C renal. Further, the growth with UO-31 renal is 81.9%; in the assay with TK-10 renal, 39.1%; in the assay with ACHN renal, 21.9%; in the assay with CAKI-1 renal, 60.5%; in the assay on A498 renal, 66.6%; in the assay on CCRF-CEM leukemia, 65.3%. Besides, the growth with MOLT-4 leukemia is 68.2%.

For `CCOC(=O)c1c(NC(=S)Nc2ccc([N+](=O)[O-])cc2)sc2c1CCCCC2`, the growth is 66.6% in the assay with HCT-15 colon; 82.2% in the assay with SNB-19 CNS; 43.6% in the assay on PC-3 prostate; 47.8% in the assay with UACC-62 melanoma; 84.4% in the assay with LOX IMVI melanoma; 85.5% in the assay with SK-MEL-28 melanoma. The growth in the assay on SK-MEL-2 melanoma is 66.6%; with EKVX NSCLC, 79.2%; in the assay with SN12C renal, 55.7%; with UO-31 renal, 76.2%; in the assay on TK-10 renal it was 85.9%; in the assay with ACHN renal, 84.6%. Moreover, the growth with CAKI-1 renal was 79.1%; with A498 renal it was 49.8%; with CCRF-CEM leukemia, 64%; with MOLT-4 leukemia, 72.9%.

`O=C(c1ccccc1)[C@@H](c1ccccc1)[C@]1(O)C(=O)Nc2ccccc21`: the growth was 100% in the assay on HCT-15 colon; 83.7% in the assay on SNB-75 CNS; 94.1% with SNB-19 CNS; 101% with U251 CNS; 90.7% with PC-3 prostate; 92.1% with SK-MEL-5 melanoma. The growth in the assay on UACC-62 melanoma was 85.9%; with LOX IMVI melanoma it was 91.1%; in the assay on SK-MEL-28 melanoma it was 96.2%; in the assay with SK-MEL-2 melanoma it was 96.9%; with EKVX NSCLC it was 105%; in the assay on SN12C renal it was 82.3%. The growth in the assay with UO-31 renal was 76.1%; in the assay with TK-10 renal, 112%; in the assay on ACHN renal, 90.1%; with CAKI-1 renal, 84.6%; in the assay on A498 renal it was 100%; in the assay on CCRF-CEM leukemia, 100%. Further, the growth with MOLT-4 leukemia is 102%.

Take `CCC(=C(c1ccc(OCCN(CC)CC)cc1)c1ccc(OCCN(CC)CC)cc1)c1ccc(Cl)cc1`: the growth in the assay with HCT-15 colon was -81% (active); in the assay on SNB-75 CNS it was -73.6% (active); in the assay on SNB-19 CNS, -56.1% (active); in the assay on U251 CNS, -87.8% (active); in the assay on PC-3 prostate, -50.7% (active); with SK-MEL-5 melanoma it was -98.2% (active). For the same molecule, the growth was -68.3% (active) with UACC-62 melanoma; -87% (active) in the assay with LOX IMVI melanoma; -86.9% (active) in the assay on SK-MEL-28 melanoma; -44.9% (active) in the assay with SK-MEL-2 melanoma; 77.1% in the assay with EKVX NSCLC; -77% (active) in the assay with SN12C renal. Moreover, the growth with UO-31 renal was -81.2% (active); in the assay on TK-10 renal, -79.3% (active); in the assay with ACHN renal, -90.2% (active); in the assay with CAKI-1 renal it was -89.4% (active); in the assay with A498 renal, 43.3%; in the assay on CCRF-CEM leukemia, -65.3% (active). Also, the growth in the assay with MOLT-4 leukemia is -60.1% (active).
